Data taken from PubChem BioAssay AID1060 (Emory University Molecular Libraries Screening Center, 2008).
Potency and affinity values are given separately.

These compounds were tested against Estrogen receptor beta (Homo sapiens) (UniProt Q92731) (assay: ERβ–SRC-3 coactivator interaction inhibitors, confirmation, orthogonal assay, biochemical, ELISA, streptavidin-HRP readout (AID 1060)). Details: ERbeta-SRC-3 coactivator binding ELISA; series mostly up to 50 µM; percent of control: at the top concentration;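 active = fitted half-inhibition concentration at or below a set limit, with percent of control there at most 60; inactive = the rest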.
Sequence of Estrogen receptor beta (Homo sapiens) (Q92731 whole entry, looked up): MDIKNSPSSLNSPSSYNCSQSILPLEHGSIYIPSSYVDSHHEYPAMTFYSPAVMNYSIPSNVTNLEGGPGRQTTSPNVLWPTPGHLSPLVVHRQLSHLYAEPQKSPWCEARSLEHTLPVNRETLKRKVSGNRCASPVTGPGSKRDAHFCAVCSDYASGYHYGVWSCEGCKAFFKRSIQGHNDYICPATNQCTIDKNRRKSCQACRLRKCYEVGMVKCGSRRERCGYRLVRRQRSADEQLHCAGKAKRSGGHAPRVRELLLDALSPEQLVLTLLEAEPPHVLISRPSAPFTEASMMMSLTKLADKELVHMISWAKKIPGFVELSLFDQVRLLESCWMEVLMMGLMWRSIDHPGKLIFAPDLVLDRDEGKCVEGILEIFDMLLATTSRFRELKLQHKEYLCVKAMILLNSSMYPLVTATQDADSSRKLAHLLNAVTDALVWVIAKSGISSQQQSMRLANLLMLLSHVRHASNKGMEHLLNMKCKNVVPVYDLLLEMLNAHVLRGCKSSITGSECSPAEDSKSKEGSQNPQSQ

Percent of control, inactive:
CCCNCC1COc2ccccc2O1 (stereo unspecified) 109%
CSc1nc2c(c(=O)[nH]1)C(c1cccs1)C1=C(CCCC1=O)N2 (stereo unspecified) 132%
COc1ccccc1-c1nnc2sc(-c3cnccn3)nn12 97%
COc1ccc2c(=O)c3c(=O)n(Cc4ccco4)c(-c4ccco4)nc3oc2c1 131%
Cc1cc(-c2csc(N)n2)c(C)n1C 97.3%
O=S(=O)(Nc1ncnc2sc3c(c12)CCC3)c1ccc2ccccc2c1 131%
CCc1cc(=O)[nH]c(SCC(=O)Nc2ccc(C(=O)OC)cc2)n1 102%
COc1ccc2nc(-c3ccco3)c(-c3ccco3)nc2c1 62.9%
CC1CC(C(F)(F)C(F)(F)F)n2nc(C(=O)O)cc2N1 (stereo unspecified) 114%
Cc1sc2ncnc(NCc3ccco3)c2c1C 141%
COc1ccc(CCNC(=O)c2ccc3nc(-c4ccco4)c(-c4ccco4)nc3c2)cc1OC 99.6%
NC(=O)c1cccc2c1C(=O)N(C1CCCCC1)C2 118%
Cc1cc(C)cc(OCC(=O)Nc2ccc(N3CCCC3)cc2)c1 117%
CCC(=O)Nc1cccc(NC(C)=O)c1 101%
Cc1ccc(C(=O)CSC2=C(C#N)C(c3ccco3)CC(=O)N2)c(C)c1 (stereo unspecified) 134%
CCC(=O)Nc1ccc(C(=O)Cn2nc(C(=O)O)c3ccccc3c2=O)cc1 109%
